# Experiments:
# [1] = molecular target: 26S proteasome regulatory subunit RPN8 (UniProt Q08723); test: cross-link between two proteins; cross-linking mass spectrometry
# [2] = molecular target: 26S proteasome regulatory subunit 4 homolog (UniProt P40327); test: as above
# [3] = molecular target: ATP synthase subunit K, mitochondrial (UniProt P81451); test: as above
# [4] = molecular target: 2-isopropylmalate synthase 2, mitochondrial (UniProt Q12166); test: as above
# [5] = molecular target: Protein transport protein SSS1 (UniProt P35179); test: cross-link between two proteins; affinity purification or IP with mass spectrometry; cross-linking mass spectrometry
# [6] = molecular target: Elongation factor 3A (UniProt P16521); test: as above
# [7] = molecular target: Heat shock protein homolog SSE1 (UniProt P32589); test: cross-link between two proteins
# [8] = molecular target: Heat shock protein homolog SSE2 (UniProt P32590); test: cross-link between two proteins; affinity purification or IP with mass spectrometry; cross-linking mass spectrometry
# [9] = molecular target: Large ribosomal subunit protein eL21A (UniProt Q02753); test: as above
# [10] = molecular target: Large ribosomal subunit protein eL8B (UniProt P29453); test: as above
# [11] = molecular target: Large ribosomal subunit protein uL24B (UniProt P53221); test: as above
# [12] = molecular target: Signal transduction protein MDG1 (UniProt P53885); test: as above
# [13] = molecular target: Small ribosomal subunit protein eS1B (UniProt P23248); test: as above
# [14] = molecular target: Small ribosomal subunit protein uS10 (UniProt P38701); test: as above
# [15] = molecular target: Small ribosomal subunit protein uS11B (UniProt P39516); test: as above
# [16] = molecular target: ATP synthase subunit f, mitochondrial (UniProt Q06405); test: cross-link between two proteins; cross-linking mass spectrometry
# [17] = molecular target: 26S proteasome regulatory subunit RPN3 (UniProt P40016); test: as above
# [18] = molecular target: 26S proteasome subunit RPT4 (UniProt P53549); test: as above
# [19] = molecular target: Heat shock protein STI1 (UniProt P15705); test: cross-link between two proteins; affinity purification or IP with mass spectrometry; cross-linking mass spectrometry
# [20] = molecular target: Ribosome-associated molecular chaperone SSB1 (UniProt P11484); test: as above
# [21] = molecular target: ATP synthase subunit 5, mitochondrial (UniProt P09457); test: cross-link between two proteins; cross-linking mass spectrometry
# [22] = molecular target: ATP synthase subunit H, mitochondrial (UniProt Q12349); test: as above
# [23] = molecular target: ATP synthase subunit d, mitochondrial (UniProt P30902); test: as above
# [24] = molecular target: 26S proteasome regulatory subunit 8 homolog (UniProt Q01939); test: as above
# [25] = molecular target: 26S proteasome regulatory subunit 7 homolog (UniProt P33299); test: as above
# [26] = molecular target: 26S proteasome regulatory subunit RPN9 (UniProt Q04062); test: as above
# [27] = molecular target: ATP-dependent RNA helicase HAS1 (UniProt Q03532); test: as above
# [28] = molecular target: ATP-dependent RNA helicase DBP10 (UniProt Q12389); test: as above
# [29] = molecular target: 26S proteasome regulatory subunit RPN2 (UniProt P32565); test: as above
# [30] = molecular target: ATP synthase subunit gamma, mitochondrial (UniProt P38077); test: as above
# [31] = molecular target: 26S proteasome regulatory subunit RPN7 (UniProt Q06103); test: as above
# [32] = molecular target: Large ribosomal subunit protein eL22A (UniProt P05749); test: as above
# [33] = molecular target: Large ribosomal subunit protein uL3 (UniProt P14126); test: as above
# [34] = molecular target: ATP-dependent molecular chaperone HSC82 (UniProt P15108); test: cross-link between two proteins; affinity purification or IP with mass spectrometry; cross-linking mass spectrometry
# [35] = molecular target: ATP synthase subunit 4, mitochondrial (UniProt P05626); test: cross-link between two proteins; cross-linking mass spectrometry
# [36] = molecular target: Large ribosomal subunit protein eL13B (UniProt P40212); test: as above
# [37] = molecular target: Casein kinase II subunit beta (UniProt P43639); test: as above
# [38] = molecular target: Casein kinase II subunit beta' (UniProt P38930); test: as above
# [39] = molecular target: Cytochrome b-c1 complex subunit 10, mitochondrial (UniProt P37299); test: as above
# [40] = molecular target: Cytochrome b-c1 complex subunit 2, mitochondrial (UniProt P07257); test: as above
# [41] = molecular target: Cytochrome c oxidase subunit 12, mitochondrial (UniProt Q01519); test: as above
# [42] = molecular target: Cytochrome c oxidase subunit 5A, mitochondrial (UniProt P00424); test: as above
# [43] = molecular target: Cytochrome c oxidase subunit 6, mitochondrial (UniProt P00427); test: as above
# [44] = molecular target: DNA-directed RNA polymerase II subunit RPB11 (UniProt P38902); test: as above
# [45] = molecular target: DNA-directed RNA polymerases I, II, and III subunit RPABC5 (UniProt P22139); test: as above
# [46] = molecular target: FK506-binding protein 4 (UniProt Q06205); test: as above
# [47] = molecular target: H/ACA ribonucleoprotein complex subunit NOP10 (UniProt Q6Q547); test: cross-link between two proteins
# Chain of Ribosome-associated molecular chaperone SSB1 (P11484 whole entry): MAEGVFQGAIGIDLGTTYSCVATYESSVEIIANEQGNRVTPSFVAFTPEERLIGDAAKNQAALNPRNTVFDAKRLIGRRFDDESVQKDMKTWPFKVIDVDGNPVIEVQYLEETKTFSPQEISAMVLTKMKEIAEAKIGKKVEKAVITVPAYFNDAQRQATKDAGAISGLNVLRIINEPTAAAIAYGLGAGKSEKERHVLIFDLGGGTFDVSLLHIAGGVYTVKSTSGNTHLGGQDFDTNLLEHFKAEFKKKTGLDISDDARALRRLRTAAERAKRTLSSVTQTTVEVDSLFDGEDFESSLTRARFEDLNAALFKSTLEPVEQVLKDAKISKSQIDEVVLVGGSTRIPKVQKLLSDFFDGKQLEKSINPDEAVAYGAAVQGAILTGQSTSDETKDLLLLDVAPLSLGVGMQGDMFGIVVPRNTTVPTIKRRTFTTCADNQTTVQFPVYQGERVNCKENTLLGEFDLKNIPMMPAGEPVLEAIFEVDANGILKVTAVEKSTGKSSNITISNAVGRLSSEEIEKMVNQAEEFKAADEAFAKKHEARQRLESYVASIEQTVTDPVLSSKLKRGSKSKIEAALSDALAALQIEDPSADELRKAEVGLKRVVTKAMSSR
# Chain of Ribosome-associated molecular chaperone SSB1, P11484 (P11484 whole entry): as above
# Chain of 26S proteasome regulatory subunit 8 homolog (Q01939 whole entry): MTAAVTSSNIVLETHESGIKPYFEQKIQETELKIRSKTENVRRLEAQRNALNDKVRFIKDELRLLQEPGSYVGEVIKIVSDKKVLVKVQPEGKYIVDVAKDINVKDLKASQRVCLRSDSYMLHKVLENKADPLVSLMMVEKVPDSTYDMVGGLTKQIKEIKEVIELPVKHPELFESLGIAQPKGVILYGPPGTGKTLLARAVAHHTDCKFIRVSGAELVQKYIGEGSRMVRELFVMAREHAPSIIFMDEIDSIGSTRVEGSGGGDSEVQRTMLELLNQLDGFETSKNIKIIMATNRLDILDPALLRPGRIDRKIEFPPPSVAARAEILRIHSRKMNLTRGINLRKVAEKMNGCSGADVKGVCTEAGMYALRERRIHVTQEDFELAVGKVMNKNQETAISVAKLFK
# Chain of 26S proteasome regulatory subunit RPN3 (P40016 whole entry): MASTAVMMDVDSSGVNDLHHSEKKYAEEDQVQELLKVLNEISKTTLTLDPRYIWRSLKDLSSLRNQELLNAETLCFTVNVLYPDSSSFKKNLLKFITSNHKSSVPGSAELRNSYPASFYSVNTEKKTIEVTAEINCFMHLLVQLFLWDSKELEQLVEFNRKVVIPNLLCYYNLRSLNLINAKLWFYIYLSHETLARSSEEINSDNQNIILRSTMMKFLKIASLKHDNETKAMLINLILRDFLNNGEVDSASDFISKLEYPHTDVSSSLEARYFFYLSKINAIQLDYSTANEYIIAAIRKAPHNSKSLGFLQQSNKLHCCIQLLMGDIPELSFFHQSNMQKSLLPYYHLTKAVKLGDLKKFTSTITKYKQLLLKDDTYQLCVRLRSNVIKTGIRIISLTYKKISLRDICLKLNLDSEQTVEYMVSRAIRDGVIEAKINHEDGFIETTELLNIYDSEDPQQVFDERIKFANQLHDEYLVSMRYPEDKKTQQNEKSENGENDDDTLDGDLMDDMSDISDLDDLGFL
# Chain of 26S proteasome regulatory subunit 4 homolog (P40327 whole entry): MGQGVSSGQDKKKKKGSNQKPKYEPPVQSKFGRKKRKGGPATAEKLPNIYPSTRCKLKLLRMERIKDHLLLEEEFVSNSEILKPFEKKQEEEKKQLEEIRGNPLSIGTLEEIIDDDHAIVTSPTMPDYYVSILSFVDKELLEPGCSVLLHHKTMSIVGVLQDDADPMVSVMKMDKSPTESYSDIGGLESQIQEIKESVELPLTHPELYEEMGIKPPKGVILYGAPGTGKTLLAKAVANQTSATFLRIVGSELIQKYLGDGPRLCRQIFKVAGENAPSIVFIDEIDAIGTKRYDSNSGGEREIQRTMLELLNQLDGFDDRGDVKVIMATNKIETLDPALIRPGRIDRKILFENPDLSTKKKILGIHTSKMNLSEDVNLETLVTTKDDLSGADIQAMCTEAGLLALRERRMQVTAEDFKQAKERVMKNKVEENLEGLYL
# Chain of Nucleolar protein 16, P40007 (P40007 whole entry): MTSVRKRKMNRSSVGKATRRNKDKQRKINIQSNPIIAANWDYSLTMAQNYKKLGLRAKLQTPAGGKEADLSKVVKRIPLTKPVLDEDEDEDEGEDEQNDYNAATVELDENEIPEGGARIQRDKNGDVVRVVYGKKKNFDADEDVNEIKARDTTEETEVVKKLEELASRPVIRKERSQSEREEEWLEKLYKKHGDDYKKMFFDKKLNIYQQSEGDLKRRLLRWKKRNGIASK
# Chain of ATP-dependent RNA helicase HAS1 (Q03532 whole entry): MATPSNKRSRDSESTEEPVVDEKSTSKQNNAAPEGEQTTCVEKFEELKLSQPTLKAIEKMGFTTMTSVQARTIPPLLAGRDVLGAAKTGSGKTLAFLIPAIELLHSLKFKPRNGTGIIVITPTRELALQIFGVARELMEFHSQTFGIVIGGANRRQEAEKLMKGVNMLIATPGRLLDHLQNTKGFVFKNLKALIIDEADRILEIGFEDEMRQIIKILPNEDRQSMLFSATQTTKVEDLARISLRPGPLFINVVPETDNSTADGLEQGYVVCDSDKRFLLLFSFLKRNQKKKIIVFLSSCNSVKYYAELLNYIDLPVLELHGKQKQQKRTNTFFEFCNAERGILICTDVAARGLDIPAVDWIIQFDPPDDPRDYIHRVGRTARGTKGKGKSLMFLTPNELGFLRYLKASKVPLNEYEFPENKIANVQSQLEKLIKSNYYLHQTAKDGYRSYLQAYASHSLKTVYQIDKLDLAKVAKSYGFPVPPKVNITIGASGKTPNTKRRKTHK
# Chain of 26S proteasome regulatory subunit RPN8 (Q08723 whole entry): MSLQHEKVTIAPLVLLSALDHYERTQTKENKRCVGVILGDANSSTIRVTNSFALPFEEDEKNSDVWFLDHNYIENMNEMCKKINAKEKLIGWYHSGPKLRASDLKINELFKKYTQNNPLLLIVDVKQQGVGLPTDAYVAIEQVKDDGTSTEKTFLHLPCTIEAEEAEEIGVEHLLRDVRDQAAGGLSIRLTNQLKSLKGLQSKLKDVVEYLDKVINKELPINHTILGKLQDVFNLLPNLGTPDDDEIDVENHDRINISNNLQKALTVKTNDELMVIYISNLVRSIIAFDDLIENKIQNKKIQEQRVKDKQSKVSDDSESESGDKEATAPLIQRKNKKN
# Chain of 26S proteasome subunit RPT4 (P53549 whole entry): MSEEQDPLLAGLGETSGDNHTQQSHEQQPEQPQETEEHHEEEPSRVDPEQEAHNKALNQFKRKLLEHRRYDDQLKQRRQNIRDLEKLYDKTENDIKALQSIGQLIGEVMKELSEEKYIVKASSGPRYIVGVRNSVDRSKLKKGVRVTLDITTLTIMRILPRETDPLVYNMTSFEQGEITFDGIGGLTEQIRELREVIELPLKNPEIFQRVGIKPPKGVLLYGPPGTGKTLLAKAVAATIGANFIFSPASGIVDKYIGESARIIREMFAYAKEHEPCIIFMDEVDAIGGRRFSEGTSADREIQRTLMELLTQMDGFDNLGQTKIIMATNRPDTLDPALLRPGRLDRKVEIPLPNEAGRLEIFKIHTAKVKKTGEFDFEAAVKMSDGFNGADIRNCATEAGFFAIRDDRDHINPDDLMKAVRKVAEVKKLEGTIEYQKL
# Chain of DNA-directed RNA polymerases I, II, and III subunit RPABC5 (P22139 whole entry): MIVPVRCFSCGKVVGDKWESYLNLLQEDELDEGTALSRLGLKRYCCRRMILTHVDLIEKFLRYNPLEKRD
# Chain of Small ribosomal subunit protein eS1B (P23248 whole entry): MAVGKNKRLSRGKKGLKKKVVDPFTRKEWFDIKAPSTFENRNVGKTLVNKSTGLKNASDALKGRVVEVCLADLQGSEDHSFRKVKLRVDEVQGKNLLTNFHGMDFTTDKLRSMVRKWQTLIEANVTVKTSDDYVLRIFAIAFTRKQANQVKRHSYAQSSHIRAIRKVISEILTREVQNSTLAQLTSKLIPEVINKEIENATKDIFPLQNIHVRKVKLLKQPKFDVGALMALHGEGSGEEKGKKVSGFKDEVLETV
# Chain of Large ribosomal subunit protein eL8B (P29453 whole entry): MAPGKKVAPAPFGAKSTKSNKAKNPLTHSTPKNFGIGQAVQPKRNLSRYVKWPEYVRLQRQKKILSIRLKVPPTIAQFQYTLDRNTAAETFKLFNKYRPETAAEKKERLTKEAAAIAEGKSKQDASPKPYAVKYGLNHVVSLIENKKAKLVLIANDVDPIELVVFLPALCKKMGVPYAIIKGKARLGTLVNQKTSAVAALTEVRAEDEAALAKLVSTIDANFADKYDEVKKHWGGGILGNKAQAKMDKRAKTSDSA
# Chain of Large ribosomal subunit protein eL22A (P05749 whole entry): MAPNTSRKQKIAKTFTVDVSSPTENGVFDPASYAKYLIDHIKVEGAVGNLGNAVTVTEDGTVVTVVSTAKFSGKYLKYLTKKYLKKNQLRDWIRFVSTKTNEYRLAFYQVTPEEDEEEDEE
# Chain of Cytochrome c oxidase subunit 12, mitochondrial (Q01519 whole entry): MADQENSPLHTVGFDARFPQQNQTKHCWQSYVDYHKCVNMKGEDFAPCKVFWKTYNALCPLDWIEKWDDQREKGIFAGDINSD
substance,measurement,setting,value
"26S proteasome regulatory subunit RPN10, P38886",listed as a hit,[1],yes
"26S proteasome regulatory subunit 7 homolog, P33299",listed as a hit,[2],yes
"ATP synthase subunit e, mitochondrial, P81449",listed as a hit,[3],yes
"2-isopropylmalate synthase, P06208",listed as a hit,[4],yes
"Protein transport protein SEC61, P32915",listed as a hit,[5],yes
"Ribosome-associated molecular chaperone SSB1, P11484",listed as a hit,[6],yes
same,listed as a hit,[7],yes
same,listed as a hit,[8],yes
same,listed as a hit,[9],yes
same,listed as a hit,[10],yes
same,listed as a hit,[11],yes
same,listed as a hit,[12],yes
same,listed as a hit,[13],yes
same,listed as a hit,[14],yes
same,listed as a hit,[15],yes
"ATP synthase subunit d, mitochondrial, P30902",listed as a hit,[16],yes
"26S proteasome regulatory subunit 6B homolog, P33298",listed as a hit,[17],yes
same,listed as a hit,[18],yes
"ATP-dependent molecular chaperone HSC82, P15108",listed as a hit,[19],yes
"Large ribosomal subunit protein uL29B, P0CX85",listed as a hit,[20],yes
"ATP synthase subunit 4, mitochondrial, P05626",listed as a hit,[21],yes
same,listed as a hit,[22],yes
same,listed as a hit,[23],yes
"Enolase 1, P00924",listed as a hit,[20],yes
"Heat shock protein SSA2, P10592",listed as a hit,[20],yes
"Ubiquitin C-terminal hydrolase RPN11, P43588",listed as a hit,[24],yes
same,listed as a hit,[1],yes
same,listed as a hit,[18],yes
"26S proteasome regulatory subunit RPN12, P32496",listed as a hit,[17],yes
"26S proteasome regulatory subunit 4 homolog, P40327",listed as a hit,[24],yes
"26S proteasome regulatory subunit 6A, P33297",listed as a hit,[2],yes
same,listed as a hit,[25],yes
same,listed as a hit,[26],yes
"Proteasome-interacting protein CIC1, P38779",listed as a hit,[27],yes
"Ribosome biogenesis protein NSA2, P40078",listed as a hit,[28],yes
"26S proteasome regulatory subunit RPN13, O13563",listed as a hit,[29],yes
"ATP synthase subunit epsilon, mitochondrial, P21306",listed as a hit,[30],yes
"Heat shock protein STI1, P15705",listed as a hit,[17],yes
"Polyadenylate-binding protein, cytoplasmic and nuclear, P04147",listed as a hit,[20],yes
"26S proteasome complex subunit SEM1, O94742",listed as a hit,[31],yes
"Large ribosomal subunit protein eL24A, P04449",listed as a hit,[32],yes
same,listed as a hit,[33],yes
same,listed as a hit,[20],yes
"26S proteasome regulatory subunit RPN2, P32565",listed as a hit,[2],yes
same,listed as a hit,[24],yes
same,listed as a hit,[17],yes
"ATP-dependent molecular chaperone HSP82, P02829",listed as a hit,[34],yes
"ATP synthase subunit beta, mitochondrial, P00830",listed as a hit,[35],yes
"Nucleolar protein 16, P40007",listed as a hit,[27],yes
same,listed as a hit,[36],yes
"Casein kinase II subunit alpha, P15790",listed as a hit,[37],yes
"Casein kinase II subunit alpha', P19454",listed as a hit,[38],yes
"Cytochrome b-c1 complex subunit 2, mitochondrial, P07257",listed as a hit,[39],yes
"Cytochrome b-c1 complex subunit 1, mitochondrial, P07256",listed as a hit,[40],yes
"Respiratory supercomplex factor 2, mitochondrial, P53721",listed as a hit,[41],yes
"Cytochrome b-c1 complex subunit 6, mitochondrial, P00127",listed as a hit,[42],yes
"Cytochrome c oxidase subunit 5A, mitochondrial, P00424",listed as a hit,[43],yes
"DNA-directed RNA polymerase II subunit RPB3, P16370",listed as a hit,[44],yes
same,listed as a hit,[45],yes
"DNA-directed RNA polymerase II subunit RPB2, P08518",listed as a hit,[45],yes
"25S rRNA (cytosine(2870)-C(5))-methyltransferase, P40991",listed as a hit,[46],yes
"H/ACA ribonucleoprotein complex subunit CBF5, P33322",listed as a hit,[47],yes
